In ChEMBL document CHEMBL4513216, “Probing the Open Global Health Chemical Diversity Library for Multistage-Active Starting Points for Next-Generation Antimalarials” (ACS Infect Dis, 2020) one finds INHIBITION data, which are given here for 107 compounds.

Hit rate of the full screen: of about 69,000 compounds, about 8,600 (12%) showed an effect of 50% or more. Only a selection was taken, and strong results are over-represented in it overall.

In this experiment the test system is Plasmodium berghei. Kind of experiment: Screen against P. berghei liver stage (PbLuc), transformed with Luciferase, at 10uM. The class given is functional, HepG2. The note with it: tested at 10 uM.
On to `CCn1ncc2c1C(COC)N(C(=O)c1ccsc1)CC2` (configuration not stated), for which the INHIBITION is 43.9%.

`Cc1ccc(-n2nnc(C(=O)O)c2C)c(C)c1`: the INHIBITION is recorded as 14.2%. The result for `O=C(NC1CCC1)[C@@H]1CCO[C@@H]2CCN(C3CCCC3)C[C@H]21` reads -25.2%; that for `CNc1ncccc1CN1CCN2CCN(C)CC2C1` (configuration not stated), 53.8%; that for `CCC(=O)N1CCC(c2ncncc2C)CC1`, 21.1%. With `CSCC[C@H](N)C(=O)NCc1cc2n(n1)CCCN(C(=O)N(C)C)C2`, the INHIBITION worked out at 3.19%.

With `c1cc(-c2c[nH]nc2C2CCCCC2)nc(N2CCCCCC2)n1`, the INHIBITION worked out at 90.1%. For `CC(NC(=O)Cn1ccc(=O)n(C)c1=O)c1cc(F)ccc1F` (configuration not stated), the INHIBITION is -35.7%. The result for `Fc1cccc(Cl)c1CNCc1ccccn1` reads 10.7%; that for `COC1COC2(CCN(Cc3ccc(Cl)cc3)CC2)C1` (configuration not stated), 19.5%. The result for `O=S(=O)(c1ccccc1)N1CCC2(CCCN2CC2CCCC2)C1` (configuration not stated) reads 71.1%.

For `OC(CN1CCN(Cc2cc(F)ccc2F)CC1)C1CC1` (configuration not stated), the INHIBITION turned out to be -6.11%. In the case of `CCC1CN(Cc2cccc(C(=O)N(C)C)c2)CCN1CCOC` (configuration not stated) it was -34%; in that of `COCC(=O)N1CCC2(CC1)CN(c1ccsc1)C(=O)CO2`, 64.9%. In the case of `Cn1cccc1C(=O)N1CCC2(CCCN2c2ncccn2)CC1` it was -2.41%; in that of `CC1CCc2n[nH]c(C(=O)NCCCc3ccco3)c2C1` (configuration not stated), 6.32%; in that of `Nc1nccnc1CC1CCCN(Cc2cccc3[nH]ccc23)C1` (configuration not stated), -1.16%. In the case of `COc1ccc(-n2cnnc2SCC(=O)NC(C)C)cn1` it was 64.5%.

For the compound `CSc1nnc(CC2CCN(C(=O)Cc3ccncc3)CC2)n1C`, the INHIBITION is 64.7%. The result for `CN([C@@H]1CC[C@@H](N2CCOCC2)[C@@H]1O)S(=O)(=O)c1ccccc1` reads 3%; that for `c1cncc(-c2noc(CN3CCCCC3Cn3cccn3)n2)c1` (configuration not stated), 33.8%; that for `Cc1cc(C(=O)N2CCN(c3nc4c(C)cccc4s3)CC2)no1`, 24.7%. The result for `Cc1ccc(-c2noc([C@@H]3C[C@H](NC(=O)NC(C)C)CN3C)n2)cc1` reads 23%; that for `Cc1nn(C)c(Cl)c1C1CCCN1Cc1ccccn1` (configuration not stated), 8.64%; that for `Cc1cccc(-c2nccn2C2CC(=O)N(C(C)C)C2)n1` (configuration not stated), 25.9%. In the case of `CS(=O)(=O)N1CCCC(Cc2ccnc(Nc3ccccn3)c2)C1` (configuration not stated) it was 12.7%; in that of `O=C(CCn1cccn1)N1CCC(c2nnc(-c3ccccn3)o2)CC1`, 44.9%; in that of `CCC(CNC(=O)c1ccccc1OC)N1CCc2ccccc2C1` (configuration not stated), 63.3%. For the compound `O=C(NCc1nnc2ccccn12)N1CCc2sccc2C1`, the INHIBITION was -27.6%. In the case of `O=S1(=O)C[C@@H]2[C@H](C1)N(Cc1cc(Cl)cc(Cl)c1)CCN2CCO`, the INHIBITION was determined as 30.7%.

For `COCC1CN(Cc2ccc(C)o2)Cc2nnn(C)c21` (configuration not stated), the INHIBITION was -102%. As to `CN1CCO[C@@H]2CN(S(=O)(=O)c3ccccc3)C[C@@H]2C1`, the INHIBITION amounted to 25.6%. As to `COCCN1CC(=O)c2sc(NCc3ccccc3)nc2C1`, the INHIBITION is reported as -0.371%. Consider `CN(C)CCN1Cc2ncn(C)c2C(COCC(=O)N(C)C)C1` (configuration not stated), for which the INHIBITION came to 50%. Consider `O=C(NC1CC1)[C@@H]1CCO[C@@H]2CCN(CC3CCC3)C[C@H]21`, for which the INHIBITION amounted to 61.1%.

With `CCN1CC[C@@]2(C(=O)N3CCOCC3)CCN(C(=O)NC)CC[C@@H]12`, the INHIBITION turned out to be -19.6%. The result for `CCC[C@H]1CN(S(C)(=O)=O)C[C@@H]1NC(=O)CCOCC` reads 27.6%.

As to `c1cc(-c2noc(CN3CCc4c(ncn4C4CC4)C3)n2)cs1`, the INHIBITION amounted to 31.1%.

With `COc1ccc(CN2CCCC2)cc1Oc1ccc(NC(C)=O)cc1`, the INHIBITION amounted to -5.47%. The result for `CCn1cc(Cl)c(C(=O)NCCCN(C)C)n1` reads 39.1%. In the case of `CCc1cc(O)nc(C2CCCN2C(=O)c2cc(C)no2)n1` (configuration not stated) it was 26.9%.

Take `CCn1cc(NC(=O)NCC(c2ccc(OC)cc2)N(C)C)cn1` (configuration not stated): the INHIBITION is 34.85%. Turning to `Cc1cccnc1NCCNC(=O)c1cnc(-c2cccs2)nc1O`, the INHIBITION was determined as 14.9%. The result for `CC1(C)C[C@H](CCNC(=O)c2ccncc2)c2ccccc2O1` reads 27.8%; that for `O=c1cc2c(nn1CN1CCN(c3ccc(F)cc3)CC1)CCC2`, -6.53%; that for `Cn1ncc2c(=O)[nH]c(CN3CCCC3CC(C)(C)C)nc21` (configuration not stated), 19.6%. In the case of `NC(=O)c1cc(CC2CCCN(c3cnccn3)C2)ncn1` (configuration not stated) it was -32.7%; in that of `CCc1ccc(CN2CCN(c3ncc(Cl)cn3)CC2)nc1`, 50.1%; in that of `CC1c2ncc(CNC(=O)C3CC3)n2CCN1Cc1ccncc1` (configuration not stated), 6.55%. The result for `COc1cccc(N2CC3(CCN(Cc4nccn4C)C3)CC2=O)c1` (configuration not stated) reads 40.4%. Take `O=C(NCc1ccnc(OCC(F)(F)F)c1)NCC1COCCO1` (configuration not stated): the INHIBITION is 4.12%. Regarding `CN1CC[C@H](N(C)Cc2ccccc2)C[C@H](O)C1`, the INHIBITION is given as 18.4%. In the case of `CCN1CCN(C(=O)c2ccc(Cn3ccccc3=O)o2)CC1` it was 39.6%; in that of `CN(C)C(C(=O)N1CCCC1)c1ccccc1F` (configuration not stated), 29.7%; in that of `COCC1COCCC12CCN(C(=O)Cc1ccc(F)cc1)CC2` (configuration not stated), 0.542%. The result for `CC(C)N1c2sc(-c3ccsc3)nc2CC1C(=O)NC1CC1` (configuration not stated) reads 26.5%.

For the compound `O=C(N1CCOCC1)[C@@]12CCO[C@@H]1CCN(CC1CCCCC1)C2`, the INHIBITION worked out at 24.5%. The result for `Cn1ccc(C2CCCCCN2C(=O)c2cccnc2)n1` (configuration not stated) reads -1.16%. In the case of `Cc1ncoc1C(=O)N1CCOC(Cc2ccccc2)C1` (configuration not stated) it was 55%; in that of `CCOCC(=O)NCCc1nc(C)cc(C(F)(F)F)n1`, 20.4%; in that of `O=C(CSCCN1CCOCC1)N1CCCCCC1`, 44.1%. In the case of `COc1cc(NC2CCS(=O)(=O)C2)ncn1` (configuration not stated), the INHIBITION was 33.7%. In the case of `Cn1nc(C(C)(C)C)cc1NC(=O)Cn1ccnc1` it was 11.2%. The result for `CC(=O)N1[C@H](Cn2cncn2)C[C@@H]2CN(Cc3ccncc3)CC[C@@H]21` reads 55.9%; that for `CC(C)OC(=O)NCc1ccc(NCc2cnn(C(C)(C)C)c2)cc1`, 18.9%. Turning to `Cc1ccc(CNc2cc3c(cc2Cl)NC(=O)CO3)cc1C`, the INHIBITION is 56%. For `COCC1CC2(CCNCC2)CN1Cc1csc(C)n1` (configuration not stated), the INHIBITION was -15.3%. In the case of `CCOC[C@]12COC[C@H]1CN(Cc1ccc3c(c1)OCO3)C2` it was 38.5%.

`CN1CCCN(c2nccc(-c3c[nH]nc3C3CCCCC3)n2)CC1`: the INHIBITION is 68.9%.

Consider `O=C([C@@H]1COC[C@H]2CN(CC3CCCC3)C[C@H]21)N1CCOCC1`, for which the INHIBITION is 65.9%. Take `Cn1ncc2c(N3CC(N4CCCCC4)C3)nc(-c3ccncc3)nc21`: the INHIBITION was 22.6%. The result for `O=C(C1=CCCC1)N1C[C@H]2CCC[C@@]2(COCc2ccncc2)C1` reads 47.9%; that for `CC1CCN(C(CNC(=O)Cn2cccn2)c2cccs2)CC1` (configuration not stated), 32.3%. The result for `Cc1cc(C)nc(NCCCC(=O)NCCn2ccc3ccccc32)n1` reads 28.5%.

As for `Cc1[nH]c2c(C)ccc(C)c2c1CC(=O)NCC(O)c1cccnc1` (configuration not stated), the INHIBITION was determined as 76.5%. For `NC(=O)c1csc(C(=O)N2CCCCC2Cn2cccn2)c1` (configuration not stated), the INHIBITION is listed as 17.8%. On to `c1cncc(COc2ccccc2CNC2CCc3ncnn3C2)c1` (configuration not stated), for which the INHIBITION is reported as -4.823%.

With `CCOC(=O)N1CCC(NC(=O)Nc2cccnc2OCC)CC1`, the INHIBITION is on record as -35.7%. In the case of `CNC(=O)CN(C)c1nc(-c2ccc(C(N)=O)cc2)nc2c1CCNC2` it was 10.3%. The result for `COc1ccc(-c2ccccc2CCN)c(OC)c1` reads -2.9%. For the compound `CNC(=O)[C@@H]1CCO[C@@H]2CCN(Cc3ccsc3)C[C@H]21`, the INHIBITION was 31.1%. The result for `CNc1cncc(C2CCCN2C(=O)Cn2c(=O)oc3ccccc32)n1` (configuration not stated) reads 23.4%; that for `CO[C@H]1CC[C@H]2[C@H]1OCCN2Cc1ccc(F)c(F)c1`, 22.4%; that for `CCN(Cc1ccncc1)C1CCCN(Cc2ccc(F)cc2OC)C1` (configuration not stated), 25.5%. In the case of `Cc1ccc(CN(CCN(C)C)C(=O)Nc2cc(C(N)=O)ccc2C)s1`, the INHIBITION came to 19.2%. In the case of `O=S(=O)(NCc1ccccc1)N1CCCN(c2ccncc2)CC1` it was 71.3%. `Cc1ccc(OCCN(C)C(=O)CCCC(N)=O)c(C)c1`: the INHIBITION stood at -7.65%. With `O=C(c1cc(=O)c(OCc2ccccc2F)co1)N1CCCC1`, the INHIBITION is -51.9%. The result for `CC(CN1CCCC1=O)NC(=O)c1cc(Cl)c2c(c1)OCO2` (configuration not stated) reads 38.5%; that for `CN(CCc1ccc2c(c1)CCO2)C1CCS(=O)(=O)CC1`, 19%; that for `COc1ccccc1C(C)(C)NC(=O)NC1CCC(O)CC1` (configuration not stated), -30.3%. In the case of `CC(NCc1cnc(N2CCN(C)CC2)nc1)c1ccc(F)cc1` (configuration not stated) it was 26.5%; in that of `Cc1cc(C)c2cc(CNCc3ccc(C)o3)c3nn(C)c(=O)n3c2c1`, 54.5%.

For `Cn1cnc(S(=O)(=O)N2C[C@H]3CN(Cc4cccnc4)C[C@H]3C2)c1`, the INHIBITION came to 49.1%.

As to `O=C(C1CC1)N1CCN(Cc2coc(-c3ccc(Cl)cc3)n2)CC1`, the INHIBITION came to 76.1%. As for `CCn1cc2c(n1)C(COC)CN(Cc1ccoc1)C2` (configuration not stated), the INHIBITION is listed as 58.7%. `CCN1CCN(CC(O)c2ccc(OC(F)(F)F)cc2)CC1` (configuration not stated): the INHIBITION was 56.1%. Consider `CCc1n[nH]c(C2CN(C(=O)c3csnn3)CCO2)n1` (configuration not stated), for which the INHIBITION was determined as 40.4%. The result for `O=C(NCCO)Nc1c(F)cc(F)cc1-c1ccccc1` reads 33%.

Consider `CN(C)C(=O)C1OC2(CCN(C(=O)c3ccoc3)CC2)c2ccccc21` (configuration not stated), for which the INHIBITION was 22.2%. The result for `CCc1noc(C)c1C(=O)N1CCCC(n2nc(C)nc2C)C1` (configuration not stated) reads -19.85%. In the case of `Cc1ccc(OCCC(=O)N2CCOCC2c2ncon2)cc1C` (configuration not stated), the INHIBITION is given as 21.6%.

For the compound `COc1c(C)cnc(CN2CCOC(CNc3cccnn3)C2)c1C` (configuration not stated), the INHIBITION came to 9.54%.

Turning to `O=c1ccc2c(n1Cc1ccncc1)CCN(Cc1ccoc1)CC2`, the INHIBITION is reported as -37.9%. In the case of `CO[C@@H]1CC[C@H]2[C@H]1OCCN2C(=O)COc1ccc(F)cc1` it was 29.6%.

As to `CCN1CCN(C(=O)Cn2ncc3c2c(C)nn3C(C)C)CC1`, the INHIBITION is 15.9%. With `Cc1ccc2nc(CN3CCC(O)(Cn4ccnc4)CC3)cc(O)c2c1`, the INHIBITION was 43.4%.
